SMARCA2 activ – SMARCA2 function activation, primary screen. activation, % at 9.1 µM. MG213 cells, MMTV-luciferase reporter, dexamethasone, overnight. 370,000 compounds, 1% hits; in the data active means activation above about 7.8%;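 further: 0% = vehicle wells and 100% = reference activator wells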
GalR3 antagonist – human GalR3 antagonism. 360,000 compounds, 0.44% hits. AID 651719. O60755. HEK293 GalR3-CNG cAMP membrane potential fluorescence; galR3 body fused to GalR1 C-terminus. inhibition, % at 3 µM;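 active means inhibition above the screen-wide average plus 3 SD, cut at about 13% in these data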;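 further: forskolin and galanin both at EC90 stimulate the cells; cAMP rise reported by CNG channel membrane potential dye signal; 0% = forskolin plus galanin with DMSO and 100% = forskolin alone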
Target sequence (O60755 1-299 limits assumed): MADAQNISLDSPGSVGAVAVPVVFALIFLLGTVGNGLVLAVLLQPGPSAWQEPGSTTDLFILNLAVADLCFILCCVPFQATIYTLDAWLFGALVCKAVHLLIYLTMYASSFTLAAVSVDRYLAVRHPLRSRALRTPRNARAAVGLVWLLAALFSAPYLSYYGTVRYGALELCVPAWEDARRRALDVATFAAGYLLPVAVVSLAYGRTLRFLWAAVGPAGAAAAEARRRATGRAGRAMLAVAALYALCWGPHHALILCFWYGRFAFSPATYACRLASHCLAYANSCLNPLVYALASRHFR
GAA850 FXN act – frataxin GAA850 promoter activation | HEK293 lucGAA850 FXN promoter luciferase reporter, 24 h; percent of 10 µM SAHA response | activation, % at 6 µM | 360,000 compounds, 0.56% hits | AID 540364;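 active means activation above the average of all compounds screened plus 3 SD, cutoff fixed separately per campaign, cut at about 7.5% in these data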;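 further: 0% = DMSO wells and 100% = 10 µM SAHA wells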
Gli-Sufu block – Gli-Sufu pathway antagonism | inhibition, % at 5 µM | Sufu-KO-LIGHT fibroblasts, Gli luciferase reporter luminescence | 340,000 compounds, 0.74% hits;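 active means inhibition above about 55%, limit read from the data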;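 further: 0% = DMSO-treated cells and 100% = wells with medium but no cells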
COUP-TFII inh – blocks human COUP-TFII nuclear receptor; HEK293T NGFI-A luciferase reporter, luminescence; inhibition, % at 8.6 µM; 370,000 compounds, 0.7% hits; AID 686940;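 active means inhibition above a per-plate cutoff, mean inhibition of test wells between control levels plus 3 SD, cut at about 38% in these data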;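 further: cells cotransfected with COUP-TFII expression vector driving the NGFI-A reporter; 0% = median of COUP-TF2 test wells and 100% = reporter-only cells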
Target sequence (P24468 whole entry, looked up): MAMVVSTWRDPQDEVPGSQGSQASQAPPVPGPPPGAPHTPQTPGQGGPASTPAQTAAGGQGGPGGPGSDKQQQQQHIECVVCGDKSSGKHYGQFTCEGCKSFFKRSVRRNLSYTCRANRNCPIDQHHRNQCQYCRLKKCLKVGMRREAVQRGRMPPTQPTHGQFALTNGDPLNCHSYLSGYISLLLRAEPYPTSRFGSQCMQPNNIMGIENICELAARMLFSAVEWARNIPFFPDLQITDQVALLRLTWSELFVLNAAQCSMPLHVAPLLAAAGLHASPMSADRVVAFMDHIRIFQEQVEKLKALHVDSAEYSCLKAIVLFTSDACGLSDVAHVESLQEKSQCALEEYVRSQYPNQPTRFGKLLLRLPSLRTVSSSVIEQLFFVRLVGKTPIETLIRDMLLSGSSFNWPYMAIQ
H9c2 protect – modulators protecting cardiomyocytes from myocardial damage | protection from H2O2 cell death, % at 20 µM | H9c2 cardiomyocytes, H2O2 injury protection, ATPLite, 2 h | 360,000 compounds, 0.63% hits | AID 588492;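 active means compounds giving at least 50% protection of heart cells from peroxide-induced death in the single-dose screen, raw or plate-pattern-corrected value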;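 further: 0% = DMSO wells with peroxide and 100% = DMSO wells without peroxide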
GAA30 FXN cntr – counter-screen for GAA850 frataxin promoter activators: GAA30 promoter activation; shares compounds with GAA850 FXN act; HEK293 lucGAA30 FXN promoter luciferase, 24 h; DMSO = 0%, 5 µM ipriflavone = 100%; activation, % at 6 µM; 1,900 compounds, 66% hits;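 active means mean activation above the mean of solvent-only control wells plus 3 SD, cut at about 22% in these data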;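 further: counterscreen of GAA850 promoter hits where activity marks nonselective or luminescence artifacts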
GAA850 confirm – confirmation of GAA850 frataxin (FXN) promoter activators; activation, % at 6 µM; 1,900 compounds, 86% hits; shares compounds with GAA850 FXN act; HEK293 lucGAA850 FXN promoter luciferase reporter, 24 h; 100% = activation by SAHA;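 active means mean activation above a set limit taken from the primary screen, cut at about 8% in these data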;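 further: 0% = DMSO wells and 100% = 10 µM SAHA wells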
* = called active by the depositor; . = no result given. Compounds with a hit are over-represented: about 3.4% of the library has one in this group of screens.

SMILES | SMARCA2 activ | GalR3 antagonist | GAA850 FXN act | Gli-Sufu block | COUP-TFII inh | H9c2 protect | GAA30 FXN cntr | GAA850 confirm
O=C1[C@H]2[C@@H](c3ccc(F)cc3)N3C(=O)N(c4cccc(F)c4)C(=O)[C@@]3(Cc3ccc(Cl)cc3)[C@H]2C(=O)N1C1CCCCC1 | 0 | 0 | 12* | -11 | -12 | -7 | 20 | 11*
O=C(NCCS(=O)(=O)NC1CCCCC1)c1ccc2c(c1)OCO2 | -1 | 0 | 0 | -10 | -22 | -2 | . | .
COc1ccccc1NC(=S)OCCN1CCCC12CCC(c1ccccc1)CC2 (stereo not drawn) | . | . | . | . | -4 | . | . | .
COc1cc(Nc2nc3ccccc3n3nnnc23)cc(OC)c1OC | 2 | 7 | 17* | -6 | -39 | 68* | 33* | 9.5*
CCOC(=O)C/C(=N\Nc1ncnc2ccccc12)c1ccccc1 | -1 | -8 | 8.3* | 4 | -23 | 4 | 84* | 35*
COc1ccc(N=C(N)NC(=O)OCc2ccccc2)cc1 | -1 | . | . | . | -20 | . | . | .
Cc1ccc(Nc2nc(N)c([N+](=O)[O-])c(NCc3ccco3)n2)cc1 | 3 | -7 | 8.9* | -7 | -15 | -26 | 67* | 34*
CNC(=O)c1ccc(-c2cc3onc(-c4ccccc4)c3c(=O)n2C)cc1 | 3 | -8 | 1 | -69 | -16 | -7 | . | .
NC(COCc1ccccc1)c1csc(Nc2ncccn2)n1 (stereo not drawn) | 0 | -8 | 5 | . | 4 | 19 | . | .
COC(=O)C1CN(C(=O)COc2ccc(C)c(C)c2)c2ccccc2O1 (stereo not drawn) | -1 | -10 | 1 | -18 | 9 | -2 | . | .
Cc1ccc(S(=O)(=O)N(C(=O)c2ccncc2)c2ccc(OC(=O)c3ccncc3)cc2)c(C)c1 | -3 | -4 | 0 | -5 | 8 | 32 | . | .
O=C(COC(=O)c1n[nH]c2ccccc12)Nc1cccc(S(=O)(=O)N2CCOCC2)c1 | -1 | -1 | 0 | -14 | 9 | -4 | . | .
Cc1cccc(NC(=S)Nc2ccc(N3CCOCC3)cc2)c1C | 1 | 3 | -1 | -8 | -4 | -1 | . | .
C[N+](=O)C1C(=O)Nc2ccccc21 (stereo not drawn) | -4 | -7 | . | . | -1 | . | . | .
Cc1c(-c2nc(N)nc(Nc3ccc(F)cc3)n2)oc2ccccc12 | 4 | -5 | 9.8* | -71 | -59 | 8 | 89* | 38*
Cc1cc(C)cc(NC(=O)CSCc2nc3c(nnn3Cc3ccc(F)cc3)c(=O)[nH]2)c1 | -2 | -1 | 2 | 2 | 15 | 4 | . | .
CCCCN1CCC(=O)C(C(=O)OCC)=C1C(=O)OCC | -1 | -3 | 0 | -7 | 6 | 4 | . | .
COC(=O)[C@H](C)NC(=O)[C@H](CC(C)C)NC(=O)OC(C)(C)C | -3 | . | . | . | 7 | . | . | .
CC(=O)c1ccc(NC(=O)NC2CCCCN(Cc3ccc(Cl)cc3)C2=O)cc1 (stereo not drawn) | -1 | . | . | . | 14 | . | . | .
CCCCc1cccc2[nH]cc(C)c12 | -1 | . | . | . | 3 | . | . | .
Nc1nc(SCC(=O)O)[nH]c(=O)c1NC(=O)c1ccco1 | -2 | -2 | 3 | -3 | -3 | 4 | . | .
O=C(NCc1ccccc1F)C1C2C=CC3(CN(Cc4ccccc4)C(=O)C13)O2 (stereo not drawn) | -3 | . | . | . | 3 | . | . | .
C[C@@H]1COc2cccc(NC3CC3)c2S(=O)(=O)N1 | 3 | 3 | . | . | -20 | . | . | .
CCOC(=O)c1c(CN2CCN(C)CC2)n(-c2ccccc2)c2cc(Br)c(O)cc12 | -3 | 3 | -2 | 13 | 9 | -18 | . | .
CN(c1ccccc1)c1ccc(/C=N/N2CCOCC2)cc1 | 4 | -12 | 7.9* | -107 | -19 | -9 | 114* | 36*
SMILES | SMARCA2 activ | GalR3 antagonist | GAA850 FXN act | Gli-Sufu block | COUP-TFII inh | H9c2 protect | GAA30 FXN cntr | GAA850 confirm
CCOC(=O)c1sc(Nc2ccccc2)nc1C | 7 | -2 | 6 | -46 | -27 | -16 | . | .
Cc1ccc(CCN2C(=O)CCC2(C)C(=O)NC2CCCC2)cc1 (stereo not drawn) | -1 | -1 | 15* | 4 | 14 | 2 | 19 | 5
O=[N+]([O-])c1ccc(N/N=C/c2cccc(O)c2O)cc1 | -1 | -2 | 15* | 36 | 5 | 34 | 77* | 40*
Cc1c(CN2CCC(CO)(CCOc3ccccc3)CC2)c(=O)n(-c2ccccc2)n1C | -2 | 0 | 3 | 9 | 6 | -1 | . | .
CCN1CCN(C(=O)c2oc(=O)c3ccccc3c2-c2ccc(C)cc2)CC1 | -2 | 1 | 15* | 19 | -6 | 5 | 7 | 3
COc1ccc(CC(N)c2csc(NC(=O)Nc3ccccc3Cc3ccccc3)n2)cc1 (stereo not drawn) | -5 | -6 | 15* | . | 1 | -21 | 14 | 7.7*
CC(=O)c1ccc(OCC(=O)OCC(=O)Nc2sccc2C(N)=O)cc1 | -4 | 1 | 1 | 3 | 9 | -10 | . | .
COc1cc2c(O)c3c(c(-c4ccc5c(c4)OCO5)c2cc1OC)C(=O)OC3 | 2 | -1 | 20* | . | -40 | 7 | -8 | 27*
COc1ccc2c(c1)[C@H]1[C@H](CO2)[C@H](c2ccccc2)[C@]2(C)C(=O)N(Cc3ccc(C)cc3)CC(=O)N12 | . | . | 13* | -14 | . | 3 | 12 | 9.0*
CC(C)c1nc2sc3c(NCc4ccco4)ncnc3c2c2c1COC(C)(C)C2 | 1 | -6 | 8.1* | . | 19 | 14 | 10 | 8.0*
CCC(C)Oc1cc(-c2ccnc(Nc3cccc(Cl)c3)n2)ccn1 (stereo not drawn) | 2 | -12 | 22* | -8 | 2 | -16 | 40* | 82*
Cc1ccc(OCc2cc(C(=O)N3CC4C[C@@H]5CC3C[C@H](C4)C5)no2)cc1C | 5 | -2 | 9.0* | -24 | -24 | -15 | 97* | 31*

Screening results deposited in PubChem by several laboratories.
